# Source: PubChem BioAssay AID720517 (National Center for Advancing Translational Sciences (NCATS), 2013)
# Inconclusive results are not listed. Where a call stands in place of a potency, no number is given. Calls of active or inactive are those of the source. The call rests on the fitted dose curve; in most records, active means well fitted activation curve with a large enough effect; inconclusive means small, poorly fitted or top-dose-only effect; inactive means flat fitted curve, though single readings scatter.
# Experiment: qHTS for Inhibitors of Cell Surface uPA Generation: FP59 Counterscreen for Cherry-picked Compounds
# Conditions: FP59 anthrax toxin cytotoxicity counterscreen, cells; series mostly up to 115 µM
row,SMILES,Potency
1,CCOc1cc(/C=N/Nc2cc(C)nc3ccc(C)cc23)ccc1O,inactive
2,COc1ccc(-c2cccc(-c3cc(=O)oc4cc(OC)c(OC)c(OC)c34)c2)cc1,inactive
3,CC(=O)Nc1ccc(NC(=O)CCCCCN2C(=O)c3ccccc3C2=O)cc1,inactive
4,Cc1cccc(CCNC(=O)Cc2ccc(NC3=NC4CS(=O)(=O)CC4S3)cc2)c1 (centres undefined),inactive
5,COc1cc(C(=O)N/N=C(\Cc2ncc[nH]2)c2ccccc2)cc(OC)c1OC,inactive
6,CNC(=O)[C@@H]1CCC(=O)N1,inactive
7,O=C(OCC(=O)N1CCOCC1)c1c(Cl)ccc(Cl)c1Cl,inactive
8,O=C(NCCc1cn2ccsc2n1)c1cccs1,inactive
9,CCCCn1c(=NC(=O)c2ccco2)c(C(=O)OCC)cc2c(=O)n3cccc(C)c3nc21,inactive
10,COC(=O)C(CCSC)NC(=O)Cn1ncc2c(=O)oc3ccccc3c21 (centres undefined),inactive
11,Cc1ccccc1NC(=O)N1CCN(c2ncccn2)CC1,inactive
12,Cc1oc2c(Cl)c(Cl)c(O)c(CN(C)C)c2c1C(=O)c1ccc(Cl)cc1,inactive
13,CCC(=O)N(Cc1cc2ccc(C)cc2[nH]c1=O)c1ccccc1OC,inactive
14,CCCCCOC(=O)Nc1nnc(CCCCC)s1,inactive
15,Cc1ccc(CC2CC(=O)N(c3cc(C)ccc3C)C2=O)cc1 (centres undefined),inactive
16,COc1ccc2c(ccn2S(=O)(=O)c2ccccc2)c1,inactive
17,O=C(O)CCCC(=O)NCCCCc1ccccc1,inactive
18,Cc1nc([N+](=O)[O-])cn1CCCCN1C(=O)c2ccccc2C1=O,inactive
19,CN(C(=O)CCn1c(=S)oc2ccccc21)c1ccc(F)cc1,inactive
20,Cc1ccc(C23CC4CC(CC(C(=O)NN)(C4)C2)C3)cc1,inactive

row,SMILES,Potency
1,CCOc1ccc(C2(C)CC(=O)N(C)C2=O)cc1 (centres undefined),inactive
2,O=C(COc1cccc2ccccc12)NNC(=O)c1cnccn1,inactive
3,COC(=O)C1=CN(Cc2ccc(F)cc2)C=C(C(=O)OC)C1c1ccc(O)c(OC)c1,inactive
4,CCN(c1ccccc1)S(=O)(=O)c1ccc(NC(=O)c2ccco2)cc1,inactive
5,Cc1cc(C)nc(N2N=C(C(F)(F)F)CC2=O)n1,inactive
6,COc1ccccc1C(=O)NCc1ccccc1,inactive
7,O=C(NCCS(=O)(=O)N1CCC2(CC1)OCCO2)c1ccc(F)cc1,inactive
8,COc1ccc(NS(=O)(=O)c2cc(NS(=O)(=O)c3cc(C(=O)O)ccc3OC)ccc2C)cc1,inactive
9,CCC1(CC)NC(=O)N(CC(=O)OCC(=O)c2cc(C)c(C)cc2C)C1=O,inactive
10,Cc1cc(=O)[nH]c(=S)[nH]1,inactive
11,O=C(CNC(=O)N1CC(=O)Nc2ccccc21)Nc1cc(Cl)ccc1Cl,inactive
12,COc1ccc(C)cc1NC(=O)NNC(=O)C1CCC(C(C)(C)C)CC1 (centres undefined),inactive
13,C=CC[n+]1c(/C=C/c2ccc(OC(C)=O)c(OC)c2)ccc2ccccc21,inactive
14,NC(=O)C1CCN(C(=O)c2cccc3ccccc23)CC1,inactive
15,C[C@@H]1O[C@@H](O[C@@H]2C(=O)c3c(O)cc(O)cc3O[C@H]2c2ccc(O)c(O)c2)[C@H](O)[C@H](O)[C@H]1O,inactive
16,Cc1cnc(C(=O)OCC(=O)Nc2ccc3c(c2)OCCO3)cn1,inactive
17,Cc1ccc(NC(=O)C(C)S)cc1 (centres undefined),inactive
18,Cc1ccc(Cl)c(N/C=C/C(=O)c2ccccc2)c1,inactive
19,O=C(Nc1ccc2c(c1)CCC2)Nc1ccc2c(c1)OCO2,inactive
